In PubChem BioAssay (NCATS):
Records with an inconclusive call do not appear. Values without a mark were called inactive. Calls of active or inactive are those of the source. The call rests on the fitted dose curve.

biological target: Atrial natriuretic peptide receptor 1 (Homo sapiens) (UniProt P16066); assay: Natriuretic polypeptide receptor (hNpr1) antagonism - Pilot screen (AID 1347049); conditions: hNpr1 cells, antagonist mode cGMP read-out; series mostly up to 57.5 µM; activity change, negative = inhibition: at the top concentration;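 further: agonist-evoked cGMP luminescence read 20 min after hNppA addition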
Sequence (P16066 whole entry, looked up): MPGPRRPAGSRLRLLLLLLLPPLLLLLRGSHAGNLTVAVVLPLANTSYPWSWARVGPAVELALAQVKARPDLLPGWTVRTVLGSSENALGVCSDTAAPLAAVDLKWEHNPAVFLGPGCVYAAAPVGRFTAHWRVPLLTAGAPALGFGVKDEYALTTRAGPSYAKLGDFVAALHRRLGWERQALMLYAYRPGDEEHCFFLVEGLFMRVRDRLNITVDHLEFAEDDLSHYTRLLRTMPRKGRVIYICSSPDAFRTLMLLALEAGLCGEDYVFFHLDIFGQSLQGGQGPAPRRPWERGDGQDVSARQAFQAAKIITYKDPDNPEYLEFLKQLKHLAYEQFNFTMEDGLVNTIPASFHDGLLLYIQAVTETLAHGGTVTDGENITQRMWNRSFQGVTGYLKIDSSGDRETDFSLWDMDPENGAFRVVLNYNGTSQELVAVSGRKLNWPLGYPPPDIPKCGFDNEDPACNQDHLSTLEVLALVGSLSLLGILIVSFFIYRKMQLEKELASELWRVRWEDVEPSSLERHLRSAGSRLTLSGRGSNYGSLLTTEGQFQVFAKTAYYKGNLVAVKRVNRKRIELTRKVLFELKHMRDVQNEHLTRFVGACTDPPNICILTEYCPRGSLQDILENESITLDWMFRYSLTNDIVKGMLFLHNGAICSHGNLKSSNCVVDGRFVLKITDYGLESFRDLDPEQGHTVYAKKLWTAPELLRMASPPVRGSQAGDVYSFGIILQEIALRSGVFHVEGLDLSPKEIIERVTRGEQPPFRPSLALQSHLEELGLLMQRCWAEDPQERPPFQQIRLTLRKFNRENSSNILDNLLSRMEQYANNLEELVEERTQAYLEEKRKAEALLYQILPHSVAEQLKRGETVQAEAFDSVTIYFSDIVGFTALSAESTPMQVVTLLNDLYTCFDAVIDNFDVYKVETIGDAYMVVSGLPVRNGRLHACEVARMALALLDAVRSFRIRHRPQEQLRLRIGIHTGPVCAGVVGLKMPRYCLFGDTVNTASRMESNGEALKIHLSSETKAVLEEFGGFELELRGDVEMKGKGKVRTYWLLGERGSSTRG
Outline: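 HEK293 cells expressing hNpr1 and GloSensor cGMP luciferase, 1500/well, loaded with 2% GloSensor reagent 2 h, compound 30 min at room temperature; luminescence read before and 20 min after 0.1 nM hNppA stimulation.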
On the % scale 0 is the no-effect control and ±100 the full control effect.

First: Cc1cc(C(C)(C)C)c(O)c(C)c1CC1=NCCN1
Second: Cc1cc(C(C)(C)C)cc(C)c1CC1=NCCN1
The “activity change, negative = inhibition” value of the first is higher: 6.54% for the first, 2.78% for the second.

Compared with NS(=O)(=O)c1cc2c(cc1Cl)NCNS2(=O)=O, Cc1ccccc1N1C(=O)c2cc(S(N)(=O)=O)c(Cl)cc2NC1C (centres undefined) is lower in “activity change, negative = inhibition” value: 8.54% for the first, -6.47% for the second.

First: NC(=O)NO
Second: NCCCCCC(=O)O
The “activity change, negative = inhibition” value of the first is higher: 12.9% for the first, 9.12% for the second.

First: CN(C)c1nc(N(C)C)nc(N(C)C)n1
Second: Cn1cnc2c1c(=O)[nH]c(=O)n2C
The “activity change, negative = inhibition” value of the first is lower: -4.4% for the first, -2.01% for the second.

Going from CCOC(=O)c1ncn2c1CN(C)C(=O)c1cc(F)ccc1-2 to O=C(c1ccc(F)cc1)C1CCN(CCn2c(=O)[nH]c3ccccc3c2=O)CC1, the “activity change, negative = inhibition” value rises from -6.82% to -0.392%.

Going from CCCCc1oc2ccccc2c1C(=O)c1cc(I)c(OCCN(CC)CC)c(I)c1 to CCc1cccc2c3c([nH]c12)C(CC)(CC(=O)O)OCC3 (centres undefined), the “activity change, negative = inhibition” value falls from 10.3% to 5.29%.

Going from Cc1ccc(C(=O)Nc2ccc(S(=O)(=O)O)c3cc(S(=O)(=O)O)cc(S(=O)(=O)O)c23)cc1NC(=O)c1cccc(NC(=O)Nc2cccc(C(=O)Nc3cc(C(=O)Nc4ccc(S(=O)(=O)O)c5cc(S(=O)(=O)O)cc(S(=O)(=O)O)c45)ccc3C)c2)c1 to COc1ccc2c(c1)c(CC(=O)O)c(C)n2C(=O)c1ccc(Cl)cc1, the “activity change, negative = inhibition” value rises from 2.2% to 2.65%.

Compared with COc1ccccc1OCC(O)CN1CCN(CC(=O)Nc2c(C)cccc2C)CC1 (centres undefined), CN1C(C(=O)Nc2ccccn2)=C(O)c2ccccc2S1(=O)=O is lower in “activity change, negative = inhibition” value: 10.3% for the first, -0.0915% for the second.

First: NC(=O)OCC(COC(N)=O)c1ccccc1
Second: CCC1(c2ccccc2)C(=O)NCNC1=O
The “activity change, negative = inhibition” value of the first is lower: 8.43% for the first, 11.4% for the second.

First: CCN1CCCC1CNC(=O)c1cc(S(=O)(=O)CC)c(N)cc1OC (centres undefined)
Second: COc1cc2c(c(OC)c1OC)-c1ccc(OC)c(=O)cc1[C@@H](NC(C)=O)CC2
The “activity change, negative = inhibition” value of the first is lower: -4.62% for the first, 1.26% for the second.

First: CC(C)Cc1ccc(C(C)C(=O)O)cc1 (centres undefined)
Second: CCOC(=O)C(C)(C)Oc1ccc(Cl)cc1
The “activity change, negative = inhibition” value of the first is higher: 0.52% for the first, -0.45% for the second.

First: COc1ccc(C2CNC(=O)C2)cc1OC1CCCC1 (centres undefined)
Second: COc1cc2nc(N3CCN(C(=O)c4ccco4)CC3)nc(N)c2cc1OC
The “activity change, negative = inhibition” value of the first is lower: -5.09% for the first, 10.3% for the second.

Compared with CNCCCC12CCC(c3ccccc31)c1ccccc12, CN(C)C(=O)C(CCN1CCC(O)(c2ccc(Cl)cc2)CC1)(c1ccccc1)c1ccccc1 is lower in “activity change, negative = inhibition” value: 3.64% for the first, -14.8% for the second.

Compared with C[C@H]1c2cccc(O)c2C(O)=C2C(=O)[C@]3(O)C(O)=C(C(N)=O)C(=O)[C@@H](N(C)C)[C@@H]3[C@@H](O)[C@@H]21, C[C@](N)(Cc1ccc(O)c(O)c1)C(=O)O is higher in “activity change, negative = inhibition” value: -2.6% for the first, -1.8% for the second.

Going from Nc1nc2c(ncn2COC(CO)CO)c(=O)[nH]1 to Cn1c(=O)c2[nH]cnc2n(C)c1=O, the “activity change, negative = inhibition” value falls from 18.1% to -4.86%.

Going from COC(=O)Nc1nc2ccc(C(=O)c3cccs3)cc2[nH]1 to N[C@@H](Cc1c[nH]c2ccc(O)cc12)C(=O)O, the “activity change, negative = inhibition” value falls from 9.56% to 5.12%.

NCCS(=O)(=O)O was tested, and the “activity change, negative = inhibition” value was -2.51%.

For CN1C2CCC1CC(OC(=O)C(CO)c1ccccc1)C2 (centres undefined), the Potency was “inactive”.
